The list is not random: actives were taken first. Their share in the collection is about 3.3%.
MazEF act = MazEF (E. coli) toxin RNase activation | AID 504720 | activation, % at 20 µM | 0.32% of 350,000 active | P0AE70 | FAM/BHQ RNA-DNA oligo cleavage fluorescence, 5 h; in the data active = activation above about 50%
Target sequence (P0AE70 whole entry, looked up): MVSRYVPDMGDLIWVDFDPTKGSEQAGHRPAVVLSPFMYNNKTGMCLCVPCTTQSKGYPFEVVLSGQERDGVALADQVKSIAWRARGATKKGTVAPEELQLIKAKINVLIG
SSB-PriA inh = inhibitors of Klebsiella pneumoniae PriA binding to SSB C-terminal tail; AlphaScreen SSBct-PriA binding, biotinylated peptide; inhibition, % at 33 µM; 0.6% of 430,000 active; AID 1272365; in the data active = inhibition mostly above about 37%, no sharp cut-off; inactive = mostly below about 20%;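 also: plate controls were negative control peptide for no effect and reference peptide for full effect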
Autofluor counter = flagged as autofluorescent in microsphere protease counterscreen; fluorescence intensity (no concentration beside the values); 3.1% of 360,000 active; compound autofluorescence counterscreen, microsphere flow cytometry; hits give high values; AID 624483; in the data active = fluorescence intensity above about 16000; inconclusive = no clear call, values can overlap the other calls
Anthrax LF prot = anthrax lethal factor protease inhibition; P15917; multiplex microsphere protease cleavage assay, LF; inhibition, % at 10 µM; 0.12% of 360,000 active; AID 588501; also: plate controls were buffer without enzyme for full effect and enzyme alone for no effect
BoNT-A LC inh2 = BoNT A light chain protease inhibition; multiplex microsphere protease substrate cleavage, flow cytometry; inhibition, % at 10 µM; 0.17% of 360,000 active; AID 588499; also: plate controls were buffer without enzyme for full effect and enzyme alone for no effect
BoNT-F LC inh = BoNT F light chain protease inhibition | Multiplex microsphere protease cleavage assay, flow cytometry | inhibition, % at 10 µM | 0.22% of 360,000 active | AID 588497; in the data active = inhibition above about 35%, passing the limit was not always enough; inconclusive = no clear call, values can overlap the other calls; also: plate controls were buffer without enzyme for full effect and enzyme alone for no effect
Starred values were filed as active, the others as inactive; u = inconclusive; x = no result given; + = active, no number; ! = not confirmed by another sample. Rule as the data show it, unless noted: active = inhibition above about 30%; inconclusive = no clear call, values can overlap the other calls; inactive = below that.

SMILES	MazEF act	SSB-PriA inh	Autofluor counter	Anthrax LF prot	BoNT-A LC inh2	BoNT-F LC inh
COc1ccc(OC)c(C2=Nn3c(nnc3C3CCCCC3)SC2)c1	5.5	-1.7	2896	8.5	0.6	-8.2
COCCN(Cc1ccoc1)C(=O)COc1ccc(C(C)(C)C)cc1	x	-3.0	x	x	x	x
O=c1cc(-c2ccccc2)oc2ccc(Cl)cc12	-0.7	4.5	3900	-1.3	-0.2	-5.0
COc1cc(OC)cc(C(=O)NCCc2ccc3c(c2)CCCN3C)c1	x	59.0*	x	x	x	x
COc1cc2[nH]c(=S)n(-c3ccccc3)c(=O)c2cc1OC	6.1	-10.7	2671	-1.1	-1.2	-6.8
CC1CCN(CCCNC(=O)c2cc3sccc3n2C)CC1	-5.8	12.0	20532*	-2.4	3.1	1.5
O=[N+]([O-])c1cc(F)c(N2CCCCCC2)cc1N1CCc2ccccc2C1	x	54.8*	x	x	x	x
CS(=O)(=O)N1CCCC(C(=O)N(CC2CCCO2)c2nc3ccccc3s2)C1 (configuration not stated)	x	-7.0	x	x	x	x
Cc1cc(C)cc(NC(=O)CC2NCCNC2=O)c1 (configuration not stated)	0.1	-5.1	16440*	-2.1	u	-1.8
CN1/C(=C/C=C(C#N)C#N)C(C)(C)c2ccccc21	+	4.9	3257	2.8	0.1	-1.2
Cc1onc(-c2ccccc2)c1C(=O)Oc1cccnc1	-0.3	-8.6	21663*	-2.7	1.4	4.6
Cc1ccc(-n2ccnc2N2CCN(C(=O)c3ccc(C)c(C)c3)CC2)cc1	x	36.0*	x	x	x	x
CCOC(=O)c1c(NC(=O)C2COc3ccccc3O2)sc2c1CCN(Cc1ccccc1)C2 (configuration not stated)	-18.4	9.0	2229	-1.3	0.3	-7.9
Cc1ccc2nc(NCCc3ccc(Cl)cc3)c3nncn3c2c1	79.8*	7.1	3244	-3.1	-2.0	-19.6
CCOC(=O)C1=C(N)Oc2c(c(=O)[nH]c3ccc(OC)cc23)C1c1ccccc1 (configuration not stated)	x	-20.0	x	x	x	x
O=[N+]([O-])c1ccccc1NCCOc1ccccc1	-2.9	38.6*	7612	-5.2	-2.4	-18.3
CCCc1cc(=O)[nH]c(SCc2cccc(F)c2)n1	x	2.0	x	x	x	x
CCCc1[nH]nc2c1C(c1cc(OC)ccc1F)C(C#N)=C(N)O2 (configuration not stated)	-2.0	-1.8	18896*	-9.3	4.3	3.9
COc1cc(-c2nnc(NC(=O)CN3C(=O)c4ccccc4C3=O)o2)cc(OC)c1OC	x	-8.0	x	x	x	x
O=S(=O)(c1ccc(Cl)c(F)c1)N1CCC(c2nc(-c3ccncc3)no2)CC1	-8.1	-11.4	21243*	-3.6	-2.7	-2.9
Cc1ccc(C(=O)N/C(=C\c2cccs2)C(=O)NCCc2c[nH]c3ccccc23)cc1C	-2.6	25.2	16774*	-3.2	-1.6	-6.2
O=C(NCCn1ncc2c(N3CCN(c4ncccn4)CC3)ncnc21)c1c(F)cccc1Cl	x	8.0	x	x	x	x
Cc1cc(C)n(-c2nc(C)c(C)c(=O)n2CC(N)=O)n1	x	-17.0	x	x	x	x
CC(=O)c1c(C)[nH]c(C(=O)NC2CCSc3c(F)cccc32)c1C (configuration not stated)	x	88.2*	x	x	x	x
O=c1c(-c2ccc(Br)cc2)[n+]([O-])c2ccccc2n1OCc1ccccn1	3.9	-12.3	4625	-2.6	-1.3	-10.0
SMILES	MazEF act	SSB-PriA inh	Autofluor counter	Anthrax LF prot	BoNT-A LC inh2	BoNT-F LC inh
CN(Cc1ccccc1)C(=O)c1cnc2n(c1=O)CCS2	4.9	-11.6	19652*	0.6	u	4.4
CC1=C(C(=O)OC2CCCC2)C(c2ccc(C)o2)C2=C(CC(c3cccs3)CC2=O)N1 (configuration not stated)	-12.5	-11.1	22029*	-5.3	-1.1	-2.9
Cc1ccc(S(=O)(=O)N2CCN(CC(=O)NC3CCCc4ccccc43)CC2)cc1C (configuration not stated)	-3.8	5.5	21955*!	-0.2	-0.1	6.1
CCCC(=O)Nc1ccc(-c2nc3ccccc3[nH]2)cc1	x	-11.0	x	x	x	x
CCCC(=O)NC(c1ccc(OC)c(OC)c1)c1c(O)ccc2ccccc12 (configuration not stated)	-0.9	-5.8	23446*	0.9	u	-1.8
Cc1cc(C(=O)COc2cccc(-n3cnnn3)c2)c(C)n1-c1ccccc1	4.0	4.7	16603*	-3.2	-0.4	-1.9
CC(C)Oc1ccc(C(=O)N2C3CCCC2COC3)cc1	x	-15.0	x	x	x	x
CCC1CCCCN1Cc1ccc(CNS(=O)(=O)c2ccc3c(c2)oc(=O)n3C)o1 (configuration not stated)	-18.6	-8.0	22053*	-2.3	-5.8	-10.0
CC1CCN(c2cc(N3CCOCC3)c([N+](=O)[O-])cc2F)CC1	6.7	4.9	4102	-2.3	0.1	u
Cc1cccc2sc(N(CCCn3ccnc3)C(=O)c3ccc(Cl)s3)nc12	x	21.0	x	x	x	x
Fc1ccccc1OCCSc1nnnn1-c1ccccc1	-0.3	-82.9	20510*	-2.0	-1.7	-2.4
CC1CN(S(=O)(=O)c2ccc(NC(=O)CCN3C(=O)c4ccccc4C3=O)cc2)CC(C)O1 (configuration not stated)	13.3	-5.0	9908	-3.6	-1.0	-3.3
O=[N+]([O-])c1cc(-c2cnc3ccccc3n2)ccc1Oc1ccc(F)cc1	-0.5	-6.5	20404*	-0.6	u	2.2
CN(C)/C=C1\C(=O)N(c2ccc(Cl)cc2)CS1(=O)=O	10.7	1.3	23839*	-1.3	-1.4	-1.9
CC(=O)C(Sc1nn(C)c(=S)s1)C(=O)Nc1ccccc1 (configuration not stated)	4.0	-6.5	23581*	-3.4	-0.4	-0.4
CSc1ccc2c(c1)N(CCC1CCCCN1C)c1ccccc1S2 (configuration not stated)	27.1	40.1*	6397	-2.5	-0.9	-15.4
COc1ccc(CC(=O)NCCn2ncc3c(=O)n(Cc4ccccc4F)cnc32)cc1OC	x	7.0	x	x	x	x
COC(=O)CC1COc2ccccc2N1C(=O)c1ccc(C(C)(C)C)cc1 (configuration not stated)	-5.2	-6.7	20115*	0.0	u	-0.2
COc1ccc(C(=O)N(CCCO)C(C)C(=O)NC2CCCCC2)cc1OC (configuration not stated)	4.6	4.7	21753*	1.0	u	3.6
Cc1cccc(COC(=O)c2nnn(-c3ccc(C)c(F)c3)c2C)c1	x	-7.0	x	x	x	x
C=CCn1c(SCC(N)=O)nc2scc(-c3ccc(C)c(C)c3)c2c1=O	x	-10.0	x	x	x	x
Cc1ccccc1-c1cc2nc(C)c(C)c(=O)n2[nH]1	11.8	-7.6	4097	-9.5	0.6	22.8
COc1ccc(C)cc1-n1nnnc1SC/C(O)=C(\C#N)c1nc2ccccc2[nH]1	1.5	x	21719*	0.6	0.4	-1.1
Cc1cc(NC(=O)CSc2nc3c(cnn3-c3ccc(S(N)(=O)=O)cc3)c(=O)[nH]2)no1	x	-4.0	x	x	x	x
COc1ccc(NC(=O)CN(c2ccc(C)cc2)S(=O)(=O)c2c(C)nn(C)c2C)cc1OC	-0.1	-0.3	22939*	-4.1	-0.3	1.6
